Hits are enriched below; roughly 3.7% of the tested compounds scored in any of these assays.
NALP3 yeast inh: NALP3 inflammasome inhibitors in reconstituted yeast, primary screen, luminescence, uHTS; Yeast reconstituted NLRP3/ASC/caspase-1, beta-gal luminescence, 24 h; inhibition, % at 10 µM; hit rate 0.39% among 330,000;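 active = inhibition of 50% or more; inactive = inhibition below 50%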;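 also: plate controls were induced DMSO wells for no effect and uninduced yeast grown without galactose for full effect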
tim10-1 inh: growth inhibitors of tim10-1 mutant yeast, primary screen, luminescence, uHTS; S. cerevisiae tim10-1 ts strain growth, BacTiter-Glo, 24 h; inhibition, % at 20 µM; hit rate 2.2% among 330,000;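 active = inhibition of at least 40%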;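 also: mutant grown at 25 °C; 0% = DMSO wells with yeast and 100% = wells holding no yeast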
tim23-1 inh: growth inhibitors of tim23-1 mutant yeast, primary screen, luminescence, uHTS | S. cerevisiae tim23-1 growth, BacTiter-Glo luminescence, 24 h | inhibition, % at 20 µM | hit rate 1.3% among 330,000;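 active = growth inhibition of the mutant yeast at or above 50%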;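 also: temperature-sensitive mutant grown at 25 °C; plate controls were DMSO-treated mutant yeast for no effect and medium wells lacking yeast for full effect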
PfHsp90 yeast 2: growth inhibition of PfHsp90-expressing yeast, primary screen, antimalarial PfHsp90 inhibitor project, S. cerevisiae, BacTiter-Glo luminescence, single point, set 2; BacTiter-Glo ATP, 48 h; yeast lacking PDR1 and PDR3 efflux regulators; AID 504621, 2011; inhibition, % at 9.4 µM; hit rate 0.32% among 310,000;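 active = every replicate shows inhibition above about 80%, whatever the replicate mean, limit read from the data; inconclusive = mean inhibition reaches the set limit but some replicate falls short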;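 also: 0% = DMSO neutral controls and 100% = 20 µM radicicol positive controls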
TIM10 inh: growth inhibitors of isogenic TIM10 control yeast, primary screen, counter-screen for tim10-1 yeast inhibitor project, luminescence, uHTS. AID 463195, 2010. hit rate 1.4% among 330,000. S. cerevisiae TIM10 strain growth, BacTiter-Glo luminescence, 24 h. inhibition, % at 10 µM;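 active = inhibition of 40% or more at the single tested concentration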;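 also: wild-type TIM10 isogenic control strain grown at permissive 25 °C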
tim23-1 conf: tim23-1 mutant yeast growth inhibitors, confirmation, luminescence, single concentration. shares compounds with tim23-1 inh. S. cerevisiae tim23-1 growth, BacTiter-Glo luminescence, 24 h. inhibition, % at 20 µM. hit rate 83% among 4,400. AID 463218, 2010;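 active = inhibition above about 39% in either of two replicate wells at 20 µM, limit read from the data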;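 also: temperature-sensitive tim23-1 mutant grown at 25 °C; 0% = DMSO wells with yeast and 100% = medium wells without yeast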
Numbers without * were called inactive; ? = inconclusive; · = no result given.

SMILES	NALP3 yeast inh	tim10-1 inh	tim23-1 inh	PfHsp90 yeast 2	TIM10 inh	tim23-1 conf
Cc1nc2ccc(NC(=O)c3cccs3)cc2c(=O)n1Cc1ccc(Cl)cc1	20	33	62*	15	33	46*
CCc1ccc(N2CC(C(=O)OCc3nc4ccsc4c(=O)[nH]3)CC2=O)cc1 (stereo not drawn)	14	8	-5	-1	5	·
COc1ccc(-c2coc3cc(OC(C)=O)c(OC)cc3c2=O)cc1	16	4	53*	-11	19	28
Cc1nn(C)c(C(=O)N/N=C/c2cccc(Oc3ccccc3)c2)c1Br	25	38	52*	·	18	40*
COc1ccc(Cc2cnc(N)s2)cc1	24	4	-3	10	12	·
CCc1nc(N2CCN(C(=O)c3ccco3)CC2)c(C#N)c2c1COC(C)(C)C2	23	26	30	-16	14	·
Cc1ccc(NC(=O)CN(C)C(=O)C(C)N2CCN(Cc3ccccc3C)CC2)cc1 (stereo not drawn)	26	-12	2	5	-1	·
Cc1ccc(Nc2nc3ccccc3s2)c(C)c1	-2	38	58*	-15	37	46*
CCCOc1ccc2ccccc2c1/C=C1\SC(=O)NC1=O	-29	20	55*	105*	8	51*
O=C(COc1ccccc1/C=C1\SC(=S)NC1=O)Nc1ccc(F)cc1	21	4	23	10	-10	·
O=C(OCC(=O)N1CCCc2ccccc21)c1ccccc1OC(F)F	14	15	33	·	3	·
COc1ccc(/C=C2/C(=O)N(c3ccccc3)N=C2C)cc1Br	16	32	56*	-28	21	45*
COc1ccc(-c2cc(-c3ccc(C)cc3)n[nH]2)c(O)c1	13	8	54*	1	21	-21
COC(=O)CC1COc2ccccc2N1C(=O)c1ccc(C(C)(C)C)cc1 (stereo not drawn)	2	21	53*	3	25	38
CCC(C)[C@H](NC(=O)[C@H](Cc1ccccc1)n1c(=O)[nH]c2ccccc2c1=O)C(=O)N1CCC(C(=O)O)CC1 (stereo partly drawn)	12	-2	0	21	-3	·
C[C@@H]1C(c2cccc(Cl)c2)=NN(c2ccc(Br)cc2)[C@H]1C(=O)N1CCOC1=O	·	28	52*	-35	19	38*
COc1ccc(Cl)cc1NC(=O)COC(=O)c1c(-c2ccccc2)noc1C	26	15	29	16	9	·
COc1ccc(C2CC(c3ccc(Br)cc3)=NN2C(=O)CCC(=O)O)cc1OC (stereo not drawn)	14	1	96*	11	-1	15
COc1cccc(NC(=O)Nc2nc(SC)ns2)c1	10	-6	-4	4	-4	·
Cc1cc(C)c(NC(=O)CS(=O)CC(=O)N2CCN(c3cccc(C)c3C)CC2)c(C)c1 (stereo not drawn)	9	4	90*	0	-8	7
COC(C[C@@H]1O[C@H]1[C@@H](O)COCc1ccccc1)OC	8	-18	-19	-8	-2	·
Cc1ccccc1/C=C1\Oc2ccccc2C1=O	1	18	54*	-35	34	57*
CCN1C(=O)/C(=C/N(C)c2ccccc2)OC1=S	18	9	6	10	-19	·
COc1ccc(-c2nc(SCc3ccccc3)n(S(C)(=O)=O)n2)cc1	21	17	11	-9	33	·
Cc1noc(C)c1CSc1nc2ccccc2c(=O)n1-c1ccccc1	3	32	52*	-37	13	45*
SMILES	NALP3 yeast inh	tim10-1 inh	tim23-1 inh	PfHsp90 yeast 2	TIM10 inh	tim23-1 conf
CCn1nc(C)cc1C(=O)N1CCCC(C(=O)c2ccccc2SC)C1 (stereo not drawn)	2	26	17	20	9	·
O=C(NC12CC3CC(CC(C3)C1)C2)c1ccccc1	27	26	7	7	8	·
O=C(COc1cc(O)c2c(=O)c3ccccc3oc2c1)OCc1ccccc1	3	4	-1	-1	3	·
COc1ccc(OC)c2c1sc(=NC(=O)C(C)C)n2C	28	31	53*	8	24	47*
Cc1ccc(-c2nc3ccccc3c(=O)n2NC(=O)c2cccs2)cc1	-10	22	17	-15	19	·
O=C(/C=C/c1cccnc1)c1ccccc1O	10	36	51*	-35	-4	50*
COc1cccc(N2CCN(S(=O)(=O)c3ccc4c(c3)NC(=O)CS4)CC2)c1	14	2	1	-25	-2	·
CCOC(=O)NNc1ccc2nonc2c1[N+](=O)[O-]	-17	20	56*	-5	31	69*
O=C(NC1CCN(Cc2ccccc2)CC1)c1ccccc1	17	-7	-1	30	2	·
N/C(=N\OC(=O)CCCc1ccccc1)c1ccc(Br)cc1	7	25	19	-4	23	·
Oc1ccc2ccccc2c1C=NCc1ccccc1	16	4	65*	29	8	60*
CC(=O)Nc1ccc(S(=O)(=O)N(Cc2cccnc2)Cc2cc3ccc(C)cc3[nH]c2=O)cc1	0	38	52*	-2	14	53*
C[n+]1c2n(c3ccccc31)N=C(c1ccc(-c3ccccc3)cc1)CS2	10	-3	60*	-54	8	47*
CC[n+]1c(/C=C/N(C)c2ccccc2)n(-c2ccccc2)c2ccc(-c3nc4ccccc4s3)cc21	39	37	80*	35	29	65*
O=C(COC(=O)c1cc(Cl)ccc1[N+](=O)[O-])NC1CC1	-1	-6	1	1	7	·
CCN(CC(=O)Nc1ccc(OC)cc1)C(=O)c1ccc(OCc2c(C)noc2C)cc1	·	·	·	-3	·	·
CC(Sc1nnnn1C1CCCC1)C(=O)Nc1cccc(S(=O)(=O)N2CCOCC2)c1 (stereo not drawn)	7	6	20	1	-2	·
COc1ccc(NC(=O)N2CCCC(C(=O)NCCc3ccccc3)C2)cc1 (stereo not drawn)	4	-1	1	-9	1	·
O=C(NC1CCCN(c2ccc(C(F)(F)F)cn2)C1)c1ccncc1 (stereo not drawn)	2	33	-125	-4	-38	·
COC(=O)CSc1nc(N2CCCCC2)c2c(c1C#N)CCCC2	6	25	17	-22	27	·

Screens: PubChem BioAssay, several laboratories
